Inconclusive results are not listed. Activity calls are given as the source filed them. Unless noted, no stated cut-off is given here; in the data, active means inhibition above about 80%; inactive means the rest.
Experiments:
[1] = viability loss in pontine glioma line – cell-based, SU-DIPG-XIII, MIPE4.0, CellTiter-Glo, qHTS, dose response (AID 1347061; cut-off not given, nearly all actives have AC50 up to about 37 µM;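 further: cells exposed to compound for 48 hours before readout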); conditions: CellTiter-Glo ATP luminescence
[2] = viability loss in pontine glioma line – cell-based, JHH-DIPG-1, MIPE4.0, CellTiter-Glo, qHTS, dose response (AID 1347062; cut-off not given, nearly all actives have AC50 up to about 27 µM;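 on AC50: cells exposed to compound for two days before readout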); conditions: JHH-DIPG-1 viability, CellTiter-Glo ATP luminescence
[3] = viability loss in pontine glioma line – cell-based, SU-DIPG-XXV, MIPE5.0, CellTiter-Glo, qHTS, dose response (AID 1347065; cut-off not given, nearly all actives have AC50 up to about 26 µM;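 further: cells exposed to compound for 48 hours before ATP readout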); conditions: CellTiter-Glo ATP luminescence
[4] = growth inhibition of DIPG cells – cell-based, MIPE4.0 library, CellTiter-Glo luminescence, qHTS (AID 1347066; cut-off not given, nearly all actives have AC50 up to about 30 µM;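 further: cells exposed to compound for 48 hours before readout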); conditions: SU-DIPG-VI viability, CellTiter-Glo ATP luminescence
[5] = growth inhibition of DIPG cells – cell-based, MIPE5.0 library, qHTS (AID 1347068; cut-off not given, nearly all actives have IC50 up to about 30 µM); conditions: SU-DIPG-XXV viability
[6] = compounds altering HSF1 focus formation in cells – imaging, Selleck Cancer Library (AID 1347162; in the data active means plate-normalised HSF1 focus index below about 0.46); conditions: human cells, HSF1 nuclear foci imaging, at 10 µM; SSMD: measured here: HSF1 foci SSMD mean; cell count: measured here: cell number; plate-normalised HSF1 focus index: stronger effect = lower value
[7] = growth inhibition, single agent or in combination, cell-based, chromothripsis tumors, cisplatin or BGB combos (AID 1671449); conditions: LFS_MB_P medulloblastoma cells;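 further: cells exposed for 96 hours; 0% = vehicle DMSO and 100% = killing by high DMSO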
[8] = growth inhibition, single agent and combos, cell-based, chromothripsis tumors, cisplatin or BGB combos (AID 1671450); conditions: HDN33 neuroblastoma cells, stronger effect = higher value;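 further: cells exposed to compound for four days; 0% = vehicle DMSO and 100% = cell killing by high DMSO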
[9] = growth inhibition, single agents and combos, ICB984, cell-based, cisplatin or BGB combos, synergistic combos for chromothripsis tumors (AID 1671451; call rule not given here;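 further: cells exposed for 96 hours before readout; 0% = vehicle DMSO and 100% = killing by high DMSO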); conditions: ICB984 medulloblastoma cells, drug combinations, stronger effect = higher value
[10] = growth inhibition, single agents and combos, HTB85, cell-based, BGB or cisplatin IC20 combos, synergistic combos for chromothripsis tumors (AID 1671453); conditions: HTB85 osteosarcoma cells, drug combinations, stronger effect = higher value;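 further: cells exposed for 96 hours before readout; 0% = vehicle DMSO and 100% = high DMSO killing control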
[11] = growth inhibition, MDA-MB-436, cell-based, BGB or cisplatin combos, synergistic combos for chromothripsis tumors (AID 1671458; call rule not given here;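 further: cells exposed for 96 hours; 0% = vehicle DMSO and 100% = killing by high DMSO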); conditions: MDA-MB-436 breast carcinoma growth inhibition, drug combinations, stronger effect = higher value
[12] = BT084 cell growth, single and combined drugs, ICGC_MB145, cisplatin and BGB IC40 combos (AID 1671461); conditions: BT084 medulloblastoma cells, drug combinations, stronger effect = higher value;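 further: cells exposed to drugs for 96 hours; 0% = vehicle DMSO and 100% = high DMSO full killing control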
[13] = RCMB18 cell growth, single agent and combined, cisplatin and BGB IC40 combos (AID 1671462); conditions: RCMB18 medulloblastoma cells, stronger effect = higher value;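 further: cells exposed to compound for four days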
[14] = CRL1545 cell growth, single agent and combined, cisplatin and BGB IC20 combos (AID 1671464); conditions: CRL1545 osteosarcoma cells, stronger effect = higher value;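 further: cells exposed to compound for 96 hours before readout; 0% = vehicle DMSO and 100% = high DMSO killing control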
[15] = JHH-DIPG-1 glioma cell viability, MIPE5.0 library, CellTiter-Glo luminescence, qHTS (AID 1347067; cut-off not given, nearly all actives have AC50 up to about 26 µM;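 further: cells exposed to compound for 48 hours before readout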); conditions: JHH-DIPG-1 glioma viability, CellTiter-Glo ATP luminescence
[16] = viability loss with induced miR-34 in A549 – imaging, A549 dox-inducible miR-34, nuclei and caspase counts, primary screen (AID 1347080;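 active means compounds whose cell count with miR-34 switched on is under 0.7 times the count with it off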); conditions: A549 miR-34 inducible, Hoechst nuclei count, 48 h
[17] = MELAS cybrid and Rieske KO viability enhancers – cell-based, MELAS cybrids, Rieske KO mouse fibroblasts, CellTiter-Glo, primary screen (AID 1508586;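 active means mean z-score across replicates of 1.96 or higher in either the MELAS or the Rieske mutant cell line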;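 further: z relative to plate mean and SD of compound and empty wells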); conditions: low glucose
[18] = measured here: with BGB IC20 combination, at 0.5 µM
[19] = measured here: with cisplatin IC20 combination, at 0.5 µM

SMILES: COc1cc2ncnc(-n3nc(-c4ccccn4)nc3N)c2cc1OC
- AC50 [1]: 23.5 µM (active)
- AC50 [2]: 18.7 µM (active)
- AC50 [3]: 10.5 µM (active)
- outcome [4]: inactive
- outcome [5]: inactive
- SSMD [6]: 1.68
- cell count [6]: 7810
- plate-normalised HSF1 focus index [6]: 1.06 (inactive)
- inhibition ([7]; at 0.5 µM, stronger effect = higher value): -19.6% (inactive)
- inhibition ([7]; measured here: combination with BGB IC20, at 0.005 µM): -6.46%
- inhibition ([7]; measured here: combination with BGB IC40, at 0.005 µM): -12%
- inhibition ([7]; measured here: combination with BGB IC40, at 0.05 µM): -14.8%
- inhibition ([7]; measured here: combination with cisplatin, at 0.5 µM, stronger effect = higher value): -28.9%
- inhibition ([7]; measured here: combination with cisplatin, at 5 µM, stronger effect = higher value): 3.9%
- inhibition ([8]; BGB combo, at 5 µM): -0.513%
- inhibition ([8]; at 0.5 µM): -39.2% (inactive)
- inhibition ([8]; cisplatin combo, at 5 µM): 11.6%
- inhibition [8, 18]: -47.1%
- inhibition [8, 19]: -45.4%
- inhibition ([8]; single agent, at 5 µM): 27.9%
- inhibition ([9]; BGB IC20 combo, at 0.005 µM): 8.82%
- inhibition ([9]; BGB IC40 combo, at 0.005 µM): -28.2%
- inhibition ([9]; BGB IC40 combo, at 0.05 µM): -13.5%
- inhibition ([9]; at 0.5 µM): -27.7% (inactive)
- inhibition ([9]; cisplatin combo, at 0.05 µM): -18%
- inhibition ([9]; cisplatin combo, at 0.5 µM): -47.4%
- inhibition ([9]; cisplatin combo, at 5 µM): -33.3%
- inhibition ([9]; measured here: 5 uM single agent, at 5 µM): -7.48%
- inhibition ([10]; at 0.5 µM): -23% (inactive)
- inhibition ([10]; measured here: with BGB IC20, at 0.5 µM): -35.6%
- inhibition ([10]; measured here: with BGB IC20, at 5 µM): 15.3%
- inhibition ([10]; measured here: with cisplatin IC20, at 0.5 µM): -19.3%
- inhibition ([10]; measured here: with cisplatin IC20, at 5 µM): 25.5%
- inhibition ([10]; single agent, at 5 µM): 39.7%
- inhibition ([11]; at 0.5 µM): -17.5% (inactive)
- inhibition ([11]; measured here: BGB combination, at 0.5 µM): -21.1%
- inhibition ([11]; measured here: BGB combination, at 5 µM): -18.6%
- inhibition ([11]; measured here: cisplatin combination, at 0.5 µM): -13.3%
- inhibition ([11]; measured here: cisplatin combination, at 5 µM): -24.4%
- inhibition ([12]; at 0.5 µM): 0.0685% (inactive)
- inhibition ([12]; cisplatin combination, at 0.5 µM): 7.09%
- inhibition ([12]; cisplatin combination, at 5 µM): 63.7%
- inhibition ([12]; measured here: BGB IC40 combination 0.05 uM, at 0.05 µM): 69%
- inhibition ([12]; single agent, at 5 µM): 13.7%
- inhibition ([13]; at 0.5 µM): -14.5% (inactive)
- inhibition ([13]; cisplatin combo, at 5 µM): 36.5%
- inhibition ([13]; measured here: BGB IC40 combination, at 0.05 µM): -31.7%
- inhibition ([13]; measured here: combination with cisplatin, at 0.5 µM): -5.13%
- inhibition ([13]; single agent, at 5 µM): -24.7%
- inhibition ([14]; at 0.5 µM): -59.7% (inactive)
- inhibition [14, 18]: -65.7%
- inhibition [14, 19]: -56.7%
- inhibition ([14]; single agent, at 0.05 µM): -35.9%
- inhibition ([14]; single agent, at 5 µM): -52.5%

SMILES: Cc1cc(C(C)Nc2ccccc2)c2nc(N3CCOCC3)cc(=O)n2c1 (stereo not given)
- outcome [1]: inactive
- outcome [2]: inactive
- outcome [4]: inactive
- outcome [15]: inactive
- outcome [5]: inactive
- fold change ([16]; stronger effect = lower value, cell number ratio, induced over uninduced): 0.85 (inactive)
- fold change ([16]; measured here: relative caspase fold change +Dox/-Dox): 1.05
- cell count ([16]; measured here: total cells with miR-34 induction, stronger effect = lower value): 5530
- cell count ([16]; measured here: total cells without miR-34 induction): 6510
- z-score ([17]; MELAS cybrid survival, CellTiter-Glo 48 h, stronger effect = higher value): -0.0991 (inactive)
- z-score ([17]; Rieske KO mouse fibroblast survival, CellTiter-Glo 72 h): 1.51

Reference: PubChem BioAssay
